The sample as a whole holds a higher share of hits than the screen did.
RXFP1 ag: RXFP1 (human) receptor agonism; HEK293T-RXFP1 cAMP TR-FRET, 30 min; response scale: percent of porcine relaxin response, buffer zero; Q9HBX9; 370,000 compounds, 0.3% hits; Potency, µM (top dose mostly 57.5 µM), for the others: top-dose activation, usual class: activators; AID 2676; note: potency is the fitted concentration of half-maximal effect; % is set by controls: 0 for no effect and ±100 for the full control effect; nearly all actives have a fitted effect of over 60% in size
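Agonist response is measured as cAMP accumulation in an RXFP1-transfected HEK293T line under PDE4 inhibition. Values are scaled between buffer-only and 29 nM porcine relaxin, and EC50s come from standard Hill equation fits.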
TSHR antagonist: human thyrotropin receptor antagonism; P16473; TSHR-expressing cells, TSH-stimulated cAMP HTRF, 2 h; stronger effect = lower value; activity change, negative = inhibition, % at 11.5 µM; 330,000 compounds, 0.2% hits; AID 504810;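 active = activity change below a set negative limit, meaning inhibition stronger than a set level, cut at about -70% in these data; inconclusive = activity change between two set negative limits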; note: % is set by controls: 0 for no effect and ±100 for the full control effect
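Antagonism was scored as loss of TSH-driven cAMP in TSHR cells, stimulated with 4nM TSH (EC80) for 2 hours at 37 deg C and detected by homogeneous HTRF competition immunoassay.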
RXFP1 antag: RXFP1 (human) relaxin receptor antagonism | Q9HBX9 | HEK293-RXFP1, relaxin-stimulated cAMP HTRF, 30 min; stronger effect = lower value | activity change, negative = inhibition, % at 57.5 µM | 350,000 compounds, 0.59% hits | AID 1259400;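 active = activity change of -60% or lower, but not beyond a set lower limit; inconclusive = change between -60% and -40%, or beyond the set limit; inactive = change above -40%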; note: % is set by controls: 0 for no effect and ±100 for the full control effect
NPSR antagonist: blocks cAMP signaling of the human neuropeptide S receptor; Q6W5P4; 220,000 compounds, 1% hits; CHO-NPSR cells, cAMP TR-FRET, antagonist mode; Potency, µM (series often up to 38.3 µM), without a hit: at the top dose activity change, negative = inhibition, actives largely listed as inhibitors; note: potency is the fitted concentration of half-maximal effect; % is set by controls: 0 for no effect and ±100 for the full control effect; nearly all actives have a fitted effect of over 50% in size
PTHR1 ag: PTHR1 (human) receptor agonism; 410,000 compounds, 0.075% hits; Potency, µM (series often up to 115 µM), without a hit: top-dose activation, usual class: activators; AID 743266; HEK293 GP2 PTHR1 cells, GloSensor cAMP luminescence, 1 h; Q03431; note: potency is the fitted concentration of half-maximal effect; nearly all actives have a fitted effect of over 55% in size
Target sequence (Q03431 whole entry, looked up): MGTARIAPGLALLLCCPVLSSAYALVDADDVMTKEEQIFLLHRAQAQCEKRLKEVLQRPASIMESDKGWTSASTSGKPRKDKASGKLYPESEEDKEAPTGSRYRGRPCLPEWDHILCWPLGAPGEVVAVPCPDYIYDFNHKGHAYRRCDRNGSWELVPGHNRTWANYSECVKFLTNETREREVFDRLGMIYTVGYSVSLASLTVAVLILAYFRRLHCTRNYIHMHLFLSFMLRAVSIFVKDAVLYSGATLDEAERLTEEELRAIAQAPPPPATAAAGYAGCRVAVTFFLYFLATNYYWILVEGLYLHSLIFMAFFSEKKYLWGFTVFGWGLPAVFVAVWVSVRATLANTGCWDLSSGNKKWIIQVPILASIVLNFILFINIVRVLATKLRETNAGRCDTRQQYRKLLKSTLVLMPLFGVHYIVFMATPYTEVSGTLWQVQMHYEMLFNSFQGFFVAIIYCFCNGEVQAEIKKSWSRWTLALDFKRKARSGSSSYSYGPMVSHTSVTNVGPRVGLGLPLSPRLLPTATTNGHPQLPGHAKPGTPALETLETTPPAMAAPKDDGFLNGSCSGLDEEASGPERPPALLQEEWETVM
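HEK-293-derived GP2 cells expressing PTHR1 and a GloSensor cAMP reporter, 3,000/well, plated overnight, given luciferin plus IBMX (each 0.5 mM as added) for 1 h at 37 °C, then compound for 1 h at 37 °C. Luminescence was read after 15 min at room temperature.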
GLP1R cytotox: cytotoxic in the GLP-1 receptor inverse agonist counter-screen; 410,000 compounds, 0.13% hits; HEK293 cAMP-luciferase reporter cells, luminescence, 24 h; Potency, µM (series often up to 38.3 µM), without a hit: at the top dose activity change, negative = inhibition, actives largely listed as inhibitors; AID 624418;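 note: loss of luciferase light is scored as toxicity; potency is the fitted concentration of half-maximal effect; % is set by controls: 0 for no effect and ±100 for the full control effect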
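Quantitative HTS format, 1536 wells, 200 cells/uL seeded. Compounds: 23 nL, 24 h, 37 °C. Detection: luciferase reagent, luminescence at 12 min RT; decreased signal taken as cytotoxic.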
* marks the source's active call; other numbers are inactive results; ! = a repeat was not active. Unless noted, calls come from the whole dose curve; as a rule, active = well fitted curve in the direction sought with a large enough effect; inconclusive = small, poorly fitted or top-dose-only effect, or another doubt; inactive = no such curve, though single readings can be large; an effect the other way counts as inactive or inconclusive.

Results for COC(=O)C1=C(c2ccc(-c3ccccc3)c(F)c2)C[C@@H]2CC[C@H]1N2C(=O)NCCNC(C)=O ?
RXFP1 ag: 0%; TSHR antagonist: -11; PTHR1 ag: inactive; GLP1R cytotox: -4%

Results for CC[C@@]1(O)C(=O)OCc2c1cc1n(c2=O)Cc2cc3c(NC(=O)CN)cccc3nc2-1 ?
RXFP1 ag: 14µM*; TSHR antagonist: 19; RXFP1 antag: 6; NPSR antagonist: 2%; PTHR1 ag: inactive; GLP1R cytotox: 19%

Results for CN1C(=O)/C(=C/c2cccn2-c2ccc3ccccc3c2)C(=O)NC1=S ?
RXFP1 ag: 2%; TSHR antagonist: 5; RXFP1 antag: -97*; NPSR antagonist: inconclusive; PTHR1 ag: -43%; GLP1R cytotox: inconclusive

What do the screens show for `O=C1C=Cc2ccccc2C1=O`?
RXFP1 ag: -2%; TSHR antagonist: -9; NPSR antagonist: -9%

How did CCOC(C(=O)OCCN(C)C)(c1ccccc1)c1ccccc1 do in these assays?
RXFP1 antag: -6

How did Cc1ccccc1CN1CCN(Cc2ccccc2)CC1 do in these assays?
RXFP1 ag: 0%; TSHR antagonist: 4; RXFP1 antag: -6; NPSR antagonist: 15%; PTHR1 ag: 45µM*; GLP1R cytotox: 7%

Results for Nc1ccc2c(c1)C(=O)C(=O)c1ccccc1-2 ?
RXFP1 ag: 2%; TSHR antagonist: -79*; RXFP1 antag: -32; NPSR antagonist: 10µM*; PTHR1 ag: -27%; GLP1R cytotox: 3.5µM*

How did COc1ccc2nc(N3CCN(C(=O)CS(=O)(=O)c4ccc(C)cc4)CC3)sc2c1 do in these assays?
RXFP1 ag: -4%; RXFP1 antag: -34; PTHR1 ag: -89%; GLP1R cytotox: -2%

What do the screens show for `CC(C)[C@H]1C(=O)N2CCC[C@H]2[C@]2(O)O[C@](NC(=O)[C@@H]3C=C4c5cccc6[nH]cc(c56)C[C@H]4N(C)C3)(C(C)C)C(=O)N12`?
RXFP1 ag: 1%; TSHR antagonist: 14; NPSR antagonist: 1µM*; PTHR1 ag: 17%; GLP1R cytotox: 13%

Results for CC(C)C[C@H]1C(=O)N2CCC[C@H]2[C@]2(O)O[C@](NC(=O)[C@@H]3C=C4c5cccc6[nH]c(Br)c(c56)CC4N(C)C3)(C(C)C)C(=O)N12 (some centres not stated) ?
RXFP1 ag: 5%; TSHR antagonist: -12; NPSR antagonist: 1.6µM*; PTHR1 ag: -3%; GLP1R cytotox: -6%

What do the screens show for `CC1(C)CC/C(=C\c2ccc(Cl)cc2)C1(O)Cn1cncn1` (configuration not stated)?
RXFP1 antag: -35

How did O=c1nc(/C=C/c2ccc(Cl)cc2Cl)cc(C(F)(F)F)[nH]1 do in these assays?
RXFP1 ag: 0%; TSHR antagonist: -34; RXFP1 antag: -75*; PTHR1 ag: -32%; GLP1R cytotox: -7%

Results for c1ccc(CN2CCNCC2)cc1 ?
RXFP1 antag: 25

What do the screens show for `O=C(Cn1ncc(Cl)c(Cl)c1=O)NCC1CCCCC1`?
RXFP1 ag: 0%; TSHR antagonist: 26; NPSR antagonist: -48%; PTHR1 ag: -25%; GLP1R cytotox: 10µM*

How did Nc1c(C(=O)NCc2ccco2)c2nc3ccccc3nc2n1Cc1ccc(F)cc1 do in these assays?
RXFP1 ag: 3%; TSHR antagonist: 5; RXFP1 antag: -3; NPSR antagonist: 10µM*; PTHR1 ag: -4%; GLP1R cytotox: 258%

Results for ClC(Cl)(Cl)c1nc2ccccc2n2nncc12 ?
RXFP1 ag: 14%; TSHR antagonist: 30; RXFP1 antag: 18; PTHR1 ag: inactive; GLP1R cytotox: inconclusive

How did CC/C(=C(\c1ccc(O)cc1)c1ccc(OCCN(C)C)cc1)c1ccccc1 do in these assays?
RXFP1 ag: 4%; TSHR antagonist: 6; NPSR antagonist: 10µM*; PTHR1 ag: -17%; GLP1R cytotox: -6%

How did O=C(c1[nH]c(C(F)(F)F)nc1-c1ccccc1)N1CCc2c([nH]c3ccccc23)C1 do in these assays?
PTHR1 ag: -11%; GLP1R cytotox: inconclusive

Source: PubChem BioAssay (National Center for Advancing Translational Sciences (NCATS))
